# According to paper PMC6925144, “A prospective compound screening contest identified broader inhibitors for Sirtuin 1” (Scientific Reports, 2019):
# In all, about 3,200 compounds were measured (“TSA(without NAD+) / Primary screening (TSA) / delta Tm (K)”: median about -0.07, highest 2% from about 0.37 on). This is one part of a sample in which the highest values are shown more often than they occur.
# Target: NAD-dependent deacetylase Sirtuin 1 (human, UniProt Q96EB6)
# Assay: primary screen, delta tm
# Parameters: single well (n = 1)
# Conditions: 10 µM
# Method: A total of 3,192 compounds extracted from the proposed lists were first screened by thermal shift assay (TSA), which determined a melting temperature shift (ΔTm) of Sirtuin 1 upon the addition of a test compound at a concentration of 10 µM (n = 1) with primary hit criteria of ΔTm > 0.45 K or ΔTm < −1.5 K. Primary hits (48 compounds) were retested in the same assay at three concentrations (5, 10, 20 µM, n = 4) for hit confirmation and for dose-dependency check. Secondary hits (41 compounds) were checked their selectivity for Sirtuin 1 based on counterscreening on unrelated protein targets (bovine carbonic anhydrase (CA) and recombinant SH2 domain of hABL1 kinase (ABL1)) at three different concentrations (5, 10, 20 µM, n = 4), which yielded 38 hit compounds, hereafter referred to as TSA hits. The TSA screening above was conducted in the absence of NAD+.
# Chain of NAD-dependent deacetylase Sirtuin 1 (Q96EB6 2-747 limits assumed): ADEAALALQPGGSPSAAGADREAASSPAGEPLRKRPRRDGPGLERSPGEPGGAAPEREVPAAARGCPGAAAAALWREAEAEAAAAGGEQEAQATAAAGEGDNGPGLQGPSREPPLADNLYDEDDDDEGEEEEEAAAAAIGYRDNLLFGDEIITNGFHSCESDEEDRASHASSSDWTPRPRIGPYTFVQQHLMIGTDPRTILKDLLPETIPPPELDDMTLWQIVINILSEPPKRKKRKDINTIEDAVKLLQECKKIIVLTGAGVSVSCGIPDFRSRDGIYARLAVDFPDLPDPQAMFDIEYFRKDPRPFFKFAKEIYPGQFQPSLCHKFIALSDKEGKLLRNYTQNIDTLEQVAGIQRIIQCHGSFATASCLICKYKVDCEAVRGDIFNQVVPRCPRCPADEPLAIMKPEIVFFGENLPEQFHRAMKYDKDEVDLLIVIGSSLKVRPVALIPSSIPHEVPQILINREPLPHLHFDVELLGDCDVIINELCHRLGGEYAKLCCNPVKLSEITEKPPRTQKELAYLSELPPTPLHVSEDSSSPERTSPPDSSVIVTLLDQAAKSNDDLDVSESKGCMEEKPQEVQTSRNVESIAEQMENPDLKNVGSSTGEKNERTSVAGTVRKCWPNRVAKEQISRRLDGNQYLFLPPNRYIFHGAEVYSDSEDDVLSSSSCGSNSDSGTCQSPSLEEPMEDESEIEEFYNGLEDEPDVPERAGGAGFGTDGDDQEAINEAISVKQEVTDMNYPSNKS
row,Compound,TSA(without NAD+) / Primary screening (TSA) / delta Tm (K)
1,Cc1nc(-c2ccc(CCNC(=O)c3ccc(NC(=O)c4cccs4)cc3)s2)cs1,0.63 K
2,NC(=O)C1CCN(c2nc(-c3cccs3)nc3sc4c(c23)CCCC4)CC1,2.58 K
3,O=C(CCc1c[nH]c2ccccc12)Nc1cccc(S(=O)(=O)NCc2ccco2)c1,-0.01 K
4,Cc1ccc(Nc2nc(CSc3nnc(NCc4ccco4)s3)cs2)cc1,-0.17 K
5,Cc1ccc2c(CC(=O)Nc3ccccc3Cc3ccccc3)coc2c1,0.07 K
6,Cc1nc(N2CCC(C(N)=O)CC2)c2c3c(sc2n1)CCCCC3,0.78 K
7,Cc1sc2nc(CN3CCCC3)nc(N3CCC(C(N)=O)CC3)c2c1C,-0.12 K
8,Cc1sc2nc(-c3cccs3)nc(N3CCC(C(N)=O)CC3)c2c1C,0.58 K
9,O=C(CSc1nnnn1-c1ccc(O)cc1)N1N=C(c2ccc3ccccc3c2)CC1c1ccccc1 (stereo not drawn),0.49 K
10,Cc1ccc(C(=O)Nc2ccc(NC(=O)NCC3CCCO3)cc2)cn1 (stereo not drawn),0.52 K
11,Cc1ccc(C2C(C(=O)c3cc4ccccc4o3)=C(O)C(=O)N2CCCN2CCOCC2)o1 (stereo not drawn),0.02 K
12,Cc1nc(N2CCC(NC(N)=O)CC2)c2c3c(sc2n1)CCCC3,-0.03 K
13,CC(NC(=O)CNC(=O)CNC(=O)c1cccs1)c1ccccn1 (stereo not drawn),-0.23 K
14,O=C1NC(=S)N/C1=C/c1ccc(-c2ccccc2F)o1,0.05 K
15,O=C1/C(=C\c2ccc(Br)cc2)CC/C1=C/c1ccccc1OC(F)F,-0.08 K
16,O=C1/C(=C/c2ccccc2)Oc2cc(O)ccc21,0.08 K
17,O=C1NC(=S)NC(=O)C1=NNc1c(F)cccc1F,-0.08 K
18,Cc1cc(C)c(NC(=O)CN(C)C(=O)CNC(=O)C(C)(C)C)c(C)c1,0.02 K
19,CCOc1ccc(Oc2ccc(NC(=O)CNC(=O)CC34CC5CC(CC(C5)C3)C4)cc2)cc1,0.38 K
20,COc1ccccc1NS(=O)(=O)c1ccc(NC(=O)CNC(=O)C23CC4CC(CC(C4)C2)C3)cc1,0.03 K
21,NC(=O)C1CCN(c2nc(-c3cccnc3)nc3sc4c(c23)CCCC4)CC1,0.33 K

row,Compound,TSA(without NAD+) / Primary screening (TSA) / delta Tm (K)
1,COc1ccc(N(C)S(=O)(=O)c2cccc(C(=O)Nc3ccc(OC)c(OC)c3)c2)cc1,-0.31 K
2,O=C(NO)c1cccc(C(F)(F)F)c1,-0.13 K
3,Cc1ccc(NC(=O)NCCc2cccc(O)c2)cc1NC(=O)NCCc1cccc(O)c1,0.38 K
4,Cc1ccc(-c2nn(-c3ccccc3)cc2C(=O)NCc2nnc3ccccn23)cc1,-0.03 K
5,CCCOC(=O)c1ccc(NC(=O)c2cccc(S(=O)(=O)N(C)c3ccc(OC)cc3)c2)cc1,0.35 K
6,NC(=O)C1CCCN(c2ncnc3sc4c(c23)CCCC4)C1 (stereo not drawn),-0.18 K
7,CCSCCOC(=O)c1ccc2[nH]c(C(F)F)nc2c1,-0.04 K
8,O=C1NC(=S)NC(=O)C1=Cc1cn(-c2ccccc2)nc1-c1cc2ccccc2o1,0.36 K
9,Cc1nc2c(C(N)=O)ncn2c(C)c1CCC(=O)Nc1ccc(F)c(C(N)=O)c1,0.02 K
10,Cc1cc(N(C)C)n2nc(C(F)(F)F)c(-c3ccccc3)c2n1,-0.18 K
11,COc1ccc(C(=O)NCCc2ccc(-c3csc(C)n3)s2)cc1,0.07 K
12,COc1ccc(Br)cc1/C=C1/COc2ccccc2C1=O,-0.03 K
13,CC(=O)c1ccc(NC(=O)C(C)OC(=O)c2cccc(S(=O)(=O)NC(C)C34CC5CC(CC(C5)C3)C4)c2)cc1 (stereo not drawn),0.35 K
14,O=C1CCCN1c1cccc(NS(=O)(=O)c2cccc(F)c2)c1,-0.02 K
15,O=C1CCCN1C(=O)Cn1cnc2cc(Cl)ccc2c1=O,-0.11 K
16,O=C(Nc1cccc(Cn2[nH]c(=O)ccc2=O)c1)c1cccc(Oc2ccccc2)c1,-0.13 K
17,COc1ccc(NC(=O)CC23CC4CC(C2)CC(CC(=O)Nc2ccc(OC)cc2)(C4)C3)cc1,0.15 K
18,O=C(CCc1c[nH]c2ccccc12)NCCc1ccco1,-0.05 K
19,O=C1CCCCC(C(=O)Nc2ccc(-c3nc4ccccc4[nH]3)cc2)N1 (stereo not drawn),-0.03 K
20,CC(=O)N(c1nn(CN2CCN(c3ccc(C(N)=O)cn3)CC2)c(=S)s1)C1CC1,-0.23 K
21,COc1ccc(NC(=O)c2ccc(NC(=O)c3cnoc3C)cc2)cc1OCc1cccnc1,-0.18 K
